A number with no mark means an inactive call. Active and inactive are the calls of the source. The call rests on the fitted dose curve; in most records, active means well fitted curve in the direction sought with a large enough effect in the repeat runs; inconclusive means weak or mixed curves; inactive means flat fitted curve, though single readings scatter. Positions of bridges follow the written chain, without caps; N, C: chain ends. Non-standard residues stand in square brackets, D forms with d. Residues, ends and D or L forms follow the SMILES beside them. hArg = N=C(N)NCCCC[C@H](N)C(=O)O; Mpa = O=C(O)CCS
assay: qHTS assay to test for compound auto fluorescence at 590 nm (red) in HEK293 cell free culture (AID 720683); conditions: cell-free medium autofluorescence, Ex540/Em590 red; series mostly up to 91.3 µM; fluorescence, % of fluorescent control: at the top concentration
Text: U.S. Tox21 Program National Center for Advancing Translational Sciences [NCATS] NIH Chemical Genomics Center [NCGC] U.S. Environmental Protection Agency [EPA] National Institutes of Environmental Health Sciences [NIEHS] National Toxicology Program [NTP] U.S. Food and Drug Administration [FDA] Tox21 Assay Overview: Compound auto fluorescence often interferes with screening of the compound library against various biological targets and signaling pathways. Some of these compounds may have fluorophoric properties. Such properties may interfere with the assay outputs resulting in false positives and/or negatives. To decrease such complications and ensure the compound activities are relevant in terms of biological response, the Tox21 10K compound library was screened for auto fluorescence. From the fluorophores used as reporter signals in our screening assays, the auto fluorescence equivalencies of compounds against three fluorophores have been evaluated: Triamterene, Fluorescein and Rose Bengal sodium for blue, green and red fluorescence, respectively. The fluorescence intensities were measured using Excitation/Emission wavelengths at 405/460nm, 485/535nm and 540/590nm for blue, green and red labels, respectively. This assay includes the red fluorescence data.
Tox21 Assay Protocol Summary: 5 uL of culture medium (DMEM containing 10% FBS) per well was dispensed into black wall/clear bottom 1536-well plates using a Multidrop Combi Dispenser (ThermoFisher Scientific, Waltham, MA). After 23 nL compound or DMSO vehicle was transferred into assay plate by a pintool work station (Kalypsys, San Diego, CA), fluorescence intensities in the assay plates were measured by an Envision (PerkinElmer, Shelton, CT) plate reader using three labels for measuring blue, green and red fluorescence at […] 460, 535 and 590nm respectively.
On the % scale 0 is the no-effect control and ±100 the full control effect.

Q: For `O=C(O)[C@H](O)c1ccccc1`, which “fluorescence, % of fluorescent control” value is on record?
A: The value was -0.0132% [at 46 µM].

Q: Which “fluorescence, % of fluorescent control” value does the source give for `CCCCCC/C=C/C(=O)OC` here?
A: Its value is 0.0821%.

Q: For `CC/C=C\CCOC(=O)c1ccccc1O`, which “fluorescence, % of fluorescent control” value is on record?
A: Its value is 0.322%.

Q: Which fluorescence, % of fluorescent control does the source give for `CN1CCOC(c2ccccc2)c2ccccc2C1` (stereo not given) here?
A: The fluorescence, % of fluorescent control was -0.107% [at 18.6 µM].

Q: For `NC(=O)[C@@H]1CSSCCC(=O)N[C@@H](CCCCN=C(N)N)C(=O)NCC(=O)N[C@@H](CC(=O)O)C(=O)N[C@@H](Cc2c[nH]c3ccccc23)C(=O)N2CCC[C@H]2C(=O)N1` ([Mpa][hArg]GDWPC-NH2; disulfide 1-7), which “fluorescence, % of fluorescent control” value is on record?
A: The value was -0.469% [at 46 µM].

Q: For `C=C(C)[C@@H]1CC=C(C)CC1`, which “fluorescence, % of fluorescent control” value is on record?
A: The value was -0.436%.

Q: For `CC(C)[C@H]1CC[C@H](C)C[C@@H]1O`, which “fluorescence, % of fluorescent control” value is on record?
A: Its value is 0.0119% [at 95.7 µM].

Q: Which “fluorescence, % of fluorescent control” value does the source give for `COC(=O)c1ccccc1C(=O)O` here?
A: Its value is 0.0759%.

Q: For `O=NN(CCCl)C(=O)NC1CCCCC1`, which “fluorescence, % of fluorescent control” value is on record?
A: The value was -0.599% [at 46 µM].

Q: For `Nc1nnnn1-c1ccccc1`, which “fluorescence, % of fluorescent control” value is on record?
A: The value was -0.514% [at 46 µM].

Q: With `CC(C)(C)NC[C@H](O)COc1cccc2c1CCCC2=O` as the compound, how does the fluorescence, % of fluorescent control read?
A: Its fluorescence, % of fluorescent control is -0.286% [at 18.6 µM].

Q: Which “fluorescence, % of fluorescent control” value does the source give for `CC12CCC(C1)C(C)(C)C2O` (stereo not given) here?
A: The value was -0.364%.

Q: Which outcome does the source give for `CC(=O)O[C@@H]1CC2CCC1(C)C2(C)C` (stereo not given in full) here?
A: The outcome was “inactive”.

Q: Which “fluorescence, % of fluorescent control” value does the source give for `C=CCOC(=O)CCCCCC` here?
A: The value was 0.0032%.

Q: Which “fluorescence, % of fluorescent control” value does the source give for `C[C@H]1[C@@H](c2ccccc2)NC(=O)N1C` here?
A: Its value is 0.11%.

Q: With `CCCCCCCCCOC(=O)c1ccccc1C(=O)OCCCCCCCCC` as the compound, how does the “fluorescence, % of fluorescent control” value read?
A: The value was 0.0589%.

Q: With `O=[N+]([O-])c1c(Cl)cc(Cl)cc1Cl` as the compound, how does the “fluorescence, % of fluorescent control” value read?
A: The value was -0.0349%.

Q: For `C/C(CC(C)C)=N\O`, which “fluorescence, % of fluorescent control” value is on record?
A: The value was -0.151%.

Q: With `C=CCCCC` as the compound, how does the “fluorescence, % of fluorescent control” value read?
A: Its value is -0.0853% [at 95.7 µM].

Q: With `CO/N=C(/C(=O)N[C@@H]1C(=O)N2C(C(=O)[O-])=C(C[n+]3ccn4ncccc43)CS[C@H]12)c1nsc(N)n1` as the compound, how does the outcome read?
A: The outcome was “inactive”.

Q: For `CC(C)OC(=O)CCC(=O)OC(C)C`, which “fluorescence, % of fluorescent control” value is on record?
A: The value was -0.168%.

Q: With `CSc1cnccn1` as the compound, how does the “fluorescence, % of fluorescent control” value read?
A: Its value is -0.0461%.

Q: Which “fluorescence, % of fluorescent control” value does the source give for `CCOC(=O)CC1(C)OCC(C)O1` (stereo not given) here?
A: The value was -0.0627%.

Q: Which “fluorescence, % of fluorescent control” value does the source give for `CCCCCc1cccc(=O)o1` here?
A: Its value is -0.0295%.

Q: With `OCC1(CO)COCOC1` as the compound, how does the “fluorescence, % of fluorescent control” value read?
A: Its value is 0.0481%.

Q: With `CCCCCCCCCCCCCBr` as the compound, how does the “fluorescence, % of fluorescent control” value read?
A: The value was 0.0898%.

Q: Which “fluorescence, % of fluorescent control” value does the source give for `CC(N)CCCC(C)(C)O` (stereo not given) here?
A: The value was 0.319% [at 46 µM].

Q: Which “fluorescence, % of fluorescent control” value does the source give for `CC1(C)O[C@H]2CC(=O)OC[C@]23[C@H]2CC[C@@]4(C)[C@H](c5ccoc5)OC(=O)[C@H]5O[C@]54[C@]2(C)C(=O)C[C@@H]13` here?
A: The value was -0.0258% [at 46 µM].

Q: With `CC(C)OC(=O)OCOP(=O)(CO[C@H](C)Cn1cnc2c(N)ncnc21)OCOC(=O)OC(C)C` as the compound, how does the outcome read?
A: The outcome was “inactive”.

Q: For `CCCCCCCCCCCCCCCCCCOCCO`, which fluorescence, % of fluorescent control is on record?
A: The fluorescence, % of fluorescent control was 0.138% [at 18.6 µM].

Q: With `CC1c2ccccc2CN1NC(=O)c1ccc(Cl)c(S(N)(=O)=O)c1` (stereo not given) as the compound, how does the “fluorescence, % of fluorescent control” value read?
A: The value was 0.408% [at 46 µM].

Q: For `CC(Oc1cc(Cl)ccc1Cl)C(=O)O` (stereo not given), which “fluorescence, % of fluorescent control” value is on record?
A: The value was -0.552%.

Q: Which “fluorescence, % of fluorescent control” value does the source give for `CCCCCCCCCCOC(C)=O` here?
A: The value was -0.0901%.

Q: For `CCNC(=O)NCc1cccc(Cl)c1`, which “fluorescence, % of fluorescent control” value is on record?
A: Its value is 0.231% [at 46 µM].

Q: Which “fluorescence, % of fluorescent control” value does the source give for `C=C(C)C1CC=C(C)C(=O)C1` (stereo not given) here?
A: Its value is 0.257%.

Q: Which “fluorescence, % of fluorescent control” value does the source give for `COC(=O)c1cc(Cl)cc(Cl)c1` here?
A: Its value is -0.118%.

Q: With `CC1=C(C(=O)O)N2C(=O)[C@@H](NC(=O)[C@H](N)C3=CCC=CC3)[C@H]2SC1` as the compound, how does the “fluorescence, % of fluorescent control” value read?
A: The value was 0.214% [at 46 µM].

Q: With `CC(=O)c1cc(C)oc1C` as the compound, how does the “fluorescence, % of fluorescent control” value read?
A: Its value is 0.0002% [at 95.7 µM].

Q: With `CCCC(CC)c1ccccc1` (stereo not given) as the compound, how does the “fluorescence, % of fluorescent control” value read?
A: The value was 0.124%.

Q: Which “fluorescence, % of fluorescent control” value does the source give for `C=CCN1C[C@H](C(=O)N(CCCN(C)C)C(=O)NCC)C[C@@H]2c3cccc4[nH]cc(c34)C[C@H]21` here?
A: Its value is 0.731% [at 46 µM].

— PubChem BioAssay (Tox21)
